The results in this text go back to PubChem BioAssay AID2515 (National Center for Advancing Translational Sciences (NCATS), 2010).

Results filed as inconclusive are left out. Activity calls are given as the source filed them. The call rests on the fitted dose curve; in most records, active means well fitted inhibition curve with a large enough effect; inconclusive means small, poorly fitted or top-dose-only effect; inactive means flat fitted curve, though single readings scatter.

The assay addresses Luciferin 4-monooxygenase (Photinus pyralis) (UniProt P08659). The experiment in a line: Counterscreen Assay for Enhancers of SMN2 Splice Variant Expression: Interaction with Luciferase Reporter for Probe SAR. The note with it: purified firefly luciferase, luminescence inhibition. The source says: NIH Chemical Genomics Center [NCGC] NIH Molecular Libraries Probe Production centers Network [MLPCN] MLPCN Grant: R03 MH084179-01 Assay Submitter (PI): Elliot Androphy NCGC Assay Overview: Spinal muscular atrophy (SMA) is caused by insufficient levels of the survival motor neuron protein SMN. The SMN locus on chromosome 5q13 contains two inverted copies of SMN called SMN1 and SMN2 which are 99% identical at the amino acid level. SMN1 is a fully functional protein and SMN2 skips exon 7 90% of the time. Skipping of exon 7 produces non-functional protein product. 10% of the SMN2 protein includes exon 7 and is fully functional. In the SMA disease state, mutations in the SMN1 locus are the cause of the disease state. […]
NCGC Assay Protocol Summary: The primary screen utilizes a luciferase reporter gene assay, combining the promoter and splicing based cassettes in tandem with the major portion of the native SMN1 cDNA, and then transfected into HEK293 cells. […] Sequence, Parameter, Value, Description (1) Reagent, 2.5 uL, Enzyme in buffer (note A) (2) Compound, 23 nL, From stock solutions (3) Time, 5 minutes, Room temp (4) Reagent#2.5 ul, Luciferase detection reagent (note B) (5) Detector, 1 sec integrate, Luminescent read on Viewlux (note C) Sigma enzyme (1 mg) considered to be MW 61,000 diluted in 357 ul assay buffer to 50 uM stock. […]
On the technique in general: Counterscreens check selectivity or assay interference.

Luciferin 4-monooxygenase (Photinus pyralis), sequence (P08659 whole entry, looked up, canonical isoform): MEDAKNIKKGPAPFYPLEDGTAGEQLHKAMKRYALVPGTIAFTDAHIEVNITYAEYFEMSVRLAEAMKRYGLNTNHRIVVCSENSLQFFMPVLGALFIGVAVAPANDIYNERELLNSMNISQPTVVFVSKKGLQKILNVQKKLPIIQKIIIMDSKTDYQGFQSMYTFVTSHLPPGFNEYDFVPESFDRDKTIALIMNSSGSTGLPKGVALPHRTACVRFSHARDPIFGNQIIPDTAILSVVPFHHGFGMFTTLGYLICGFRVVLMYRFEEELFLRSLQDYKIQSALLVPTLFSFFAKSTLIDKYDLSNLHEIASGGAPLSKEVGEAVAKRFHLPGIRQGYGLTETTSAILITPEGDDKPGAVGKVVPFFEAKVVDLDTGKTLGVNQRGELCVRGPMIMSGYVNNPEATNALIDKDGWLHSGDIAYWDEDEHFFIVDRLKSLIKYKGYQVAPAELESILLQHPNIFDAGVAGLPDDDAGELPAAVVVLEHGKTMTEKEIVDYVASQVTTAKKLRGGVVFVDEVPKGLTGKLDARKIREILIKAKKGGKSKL

Take `Brc1ccc(-c2csc(N3CCCCC3)n2)cc1`: the Potency was 17.9 µM (active).
